Bioassay records as filed in PubChem BioAssay.
Most compounds without a hit are left out; they make up all but 17% or so of the library.
S2 tox: cell viability loss in ATXN counter-screen. S2 cells (HEK-293 line with an ATXN2-luciferase reporter) viability, CellTiter-Fluor protease fluorescence, 24 h. Potency, µM (highest dose often 56.7 µM), most hits filed as cytotoxic. 0.49% of 400,000 active; further: nearly all actives have a fitted effect of over 40% in size
ATXN2 expr inh: reduces ATXN2 reporter expression in HEK-293 cells; HEK-293 ATXN2-luciferase reporter, luminescence, 24 h; Potency, µM (highest dose often 57 µM), without a hit: at the top dose activity change, negative = inhibition, usual class: inhibitors; 0.72% of 360,000 active; further: on the % scale 0 is the no-effect control and ±100 the full control effect; nearly all actives have a fitted effect of over 55% in size
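qHTS (up to 57 uM final) was run with 24 h compound exposure of reporter cells at 37 °C. Each well was multiplexed: SteadyGlo luminescence measured ATXN2-luciferase expression after a fluorogenic Gly-Phe-AFC viability readout (25 uM final).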
HepG2 tox-1: HepG2 cytotoxicity, counter-screen for TGF-b inhibitors; HepG2 CAGA-GFP viability, ATP luminescence, 18 h; Potency, µM (doses to about 46.1 µM), without a hit: top-dose activity change, negative = cytotoxicity, usual class: cytotoxic; 0.76% of 410,000 active; AID 588856
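HepG2 CAGA-GFP cells (1000/well, DMEM with 1% FBS) received compound, then TGF-beta at 500 pg/mL final, and were incubated 18 hours at 37 degrees C. Viability was read by CellTiter-Glo luminescence. Media-only wells were set as complete cell-killing and DMSO as no toxicity.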
DT40 TDP1 no CPT: qHTS for Inhibitors of human tyrosyl-DNA phosphodiesterase 1 (TDP1): qHTS in cells in absence of CPT; DT40 Tdp1-/- hTDP1 cells, no CPT, ATP luminescence, 48 h; 15% of 420,000 active; Potency, µM (top dose mostly 46.2 µM), inactives show at the top dose activity change, negative = growth inhibition, actives largely listed as inhibitors; further: on the % scale 0 is the no-effect control and ±100 the full control effect; nearly all actives have a fitted effect of over 55% in size
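Chicken DT40 Tdp1-/- cells complemented with human TDP1, screened without camptothecin (DMSO vehicle only), 400 cells/well. Compounds pin-transferred, cells incubated at 37 °C for at least 48 hr. Growth read as ATP-dependent luminescence (CellTiter-Glo, 30 min at RT).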
DT40 TDP1 CPT: DT40-hTDP1 cell growth loss with CPT | 12% of 420,000 active | chicken DT40 Tdp1-/-;hTDP1 cells + 20 nM CPT, ATP luminescence, 48 h | Potency, µM (titrated, usually from 46.2 µM), inactives show at the highest dose activity change, negative = growth inhibition, hits mostly inhibitors | AID 686979; further: on the % scale 0 is the no-effect control and ±100 the full control effect; nearly all actives have a fitted effect of over 55% in size
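Cell growth measured by CellTiter-Glo luminescence after a minimum 48 h, 37 C compound exposure with 20 nM CPT in Tdp1-knockout DT40 cells stably expressing hTDP1, seeded 400/well; qHTS titration format.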
TGFb SMAD3 inh: inhibitors of TGF-b signaling | HepG2 CAGA-GFP TGF-b/SMAD3 reporter, GFP fluorescence, 18 h; TGF-beta stimulated, 500 pg/mL final | Potency, µM (series often up to 46.1 µM), for the others: at the top dose activity, negative = inhibition, most hits filed as inhibitors | 1.2% of 410,000 active; further: on the % scale 0 is the no-effect control and ±100 the full control effect; nearly all actives have a fitted effect of over 65% in size
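TGF-beta reporter screen: HEPG2 CAGA-GFP, 1% FBS, 500 pg/mL TGF-beta final, 18 h; per-cell GFP summed per well; curves fitted and categorized by class.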
TGFb confirm: TGF-b pathway inhibition, cherry-pick retest; 63% of 1,600 active; shares compounds with TGFb SMAD3 inh; Potency, µM (titrated, usually from 46.1 µM), for inactives: at the top dose activity, negative = inhibition, actives largely listed as inhibitors; HepG2 CAGA-GFP TGF-b reporter, GFP fluorescence, 18 h; cells stimulated with TGF-beta, 500 pg/mL; further: on the % scale 0 is the no-effect control and ±100 the full control effect; nearly all actives have a fitted effect of over 65% in size
HepG2 tox-2: HepG2 cytotoxicity, TGF-b inhibitor counterscreen; HepG2 CAGA-GFP viability, ATP luminescence, 18 h; cells stimulated with TGF-beta, 500 pg/mL; 27% of 1,600 active; Potency, µM (doses to about 46.1 µM), without a hit: at the top dose activity, negative = cytotoxicity, usual class: inhibitors; shares compounds with TGFb SMAD3 inh; further: on the % scale 0 is the no-effect control and ±100 the full control effect; nearly all actives have a fitted effect of over 70% in size
TGFb CCL64 inh: blocks TGF-b signaling in CCL64 reporter cells. shares compounds with TGFb SMAD3 inh. CCL64 CAGA-GFP reporter, TGF-b stimulated, GFP fluorescence, 18 h. Potency, µM (highest dose often 46.1 µM), for the others: at the highest dose activity, negative = inhibition, hits mostly inhibitors. 41% of 1,600 active. AID 720536; further: nearly all actives have a fitted effect of over 65% in size
TGFb COP inh: validation of TGF-b inhibitors in HepG2 COP promoter reporter | shares compounds with TGFb SMAD3 inh | Potency, µM (top dose mostly 46.1 µM), for the others: top-dose activity, negative = inhibition, actives largely listed as inhibitors | 3% of 1,600 active | HepG2 COP-GFP TGF-b reporter, GFP fluorescence, 18 h; cells stimulated by added recombinant TGF-beta; further: nearly all actives have a fitted effect of over 70% in size
Active calls of the source: *; i = inactive; ? = inconclusive; . = not tested or not shown; ! = not active in a repeat. The call rests on the fitted dose curve; in most records, active means well fitted curve in the direction sought with a large enough effect; inconclusive means small, poorly fitted or top-dose-only effect, or another doubt; inactive means no such curve, though single readings can be large; an effect the other way counts as inactive or inconclusive. Potency means the concentration at half of the fitted maximal effect.

SMILES	S2 tox	ATXN2 expr inh	HepG2 tox-1	DT40 TDP1 no CPT	DT40 TDP1 CPT	TGFb SMAD3 inh	others
O=C(c1c[nH]c(C(=O)C(Cl)(Cl)Cl)c1)c1ccccc1Cl	i	5.7%	3.1%	?	?	-1.9%
CC(C)c1ccc(C(c2c(O)c3ccccc3oc2=O)c2c(O)c3ccccc3oc2=O)cc1	i	.	-34.7%	?	-24.6%	?
OC(CNCc1ccccc1)c1ccc(Cl)cc1 (configuration not stated)	i	-11.3%	-12.5%	?	?	1.2%
Cc1cc(O)c2c(c1)C(=O)c1cc(O)cc(O)c1C2=O	i	-1.9%	-14.7%	21.1µM*	18.4µM*	-7.1%
Cn1c(=O)oc2cc(S(=O)(=O)N3CCCC(C(=O)N4CCN(c5ccc(Cl)cc5)CC4)C3)ccc21 (configuration not stated)	i	-28.8%	-1.4%	1.3µM*	5.17µM*	?
COC(=O)C1=C(c2cc3ccccc3s2)C[C@@H]2CC[C@H]1N2C(=O)NCc1ccc(F)cc1	?	?	-39.3%	.	?	?
NC(=O)OCCCc1ccccc1	i	0.8%	1.6%	21.1µM*!	5.31µM*!	15.1%
Cn1c(=O)n(C)c2cc([N+](=O)[O-])c(N3CCNCC3)cc21	i	-4.0%	11.1%	2.9%	-13.0%	4.9%
COc1cc2cc(C(=O)N3CC(COS(C)(=O)=O)c4ccc(O)cc43)[nH]c2c(OC)c1OC (configuration not stated)	0.336µM*	0.299µM*	-91.9%	-104.2%	-102.0%	0.0891µM*	TGFb confirm=0.0058µM*;HepG2 tox-2=0.0326µM*;TGFb CCL64 inh=0.0058µM*;TGFb COP inh=42.4%
CCCCC/C=C\C/C=C\C/C=C\C/C=C\CCCC(=O)Nc1ccc(O)cc1	.	.	.	21.1µM*	26.6µM*	.
CCC1CN2CCc3cc(OC)c(OC)cc3C2CC1CC1NCCc2c1[nH]c1ccc(O)cc21 (configuration not stated)	?	0.0075µM*	-9.3%	0.082µM*	0.146µM*	0.0891µM*	TGFb confirm=0.0184µM*;HepG2 tox-2=1.03µM*;TGFb CCL64 inh=0.0366µM*;TGFb COP inh=51.9%
Cc1cc2oc(=O)cc(-c3ccccc3)c2c(C)c1-c1ccc(CO)cc1	?	-13.6%	-26.6%	18.4µM*	18.4µM*	?
CN1CCN(CCOC2c3ccccc3CSc3ccc(Cl)cc32)CC1 (configuration not stated)	?	-26.3%	-45.9%	16.4µM*	?	?
N#Cc1cccc(NC(=O)N2CC3(CCN(C(=O)Oc4ccccc4)CC3)C2)c1	.	.	.	?	-3.6%	.
O=C(O)[C@H]1[C@H]2CN[C@H](C(=O)O)[C@H]21	.	.	.	-21.9%	-5.7%	.
CN1CCN(c2cc(N3CCCCCC3)c(F)cc2[N+](=O)[O-])CC1	i	-16.0%	-38.9%	29.1µM*	?	25.9%
CC(=O)c1cccc(OCC(O)CN2CC=C(c3ccccc3)CC2)c1 (configuration not stated)	i	0.5%	-28.8%	16.4µM*	?	-29.0%
COC(=O)C(O)(c1ccc(N(C)C)cc1)C(F)(F)F (configuration not stated)	i	.	8.0%	0.3%	-0.2%	0.0%
CCOC(=O)C(O)(c1ccc(N(C)C(=O)c2ccc(Cl)c(Cl)c2)cc1)C(F)(F)F (configuration not stated)	i	1.3%	-43.4%	13µM*	20.6µM*	-28.0%
CCCSc1cc(OC)c(CCN)cc1OC	i	.	.	2.91µM*	1.84µM*	.
CCCCCCCCCC(=O)O[C@H]1CC[C@H]2[C@@H]3CCC4=CC(=O)CC[C@@H]4[C@H]3CC[C@]12C	i	2.7%	.	-0.1%	18.9%	.
CC(=O)C1CCOC1=O (configuration not stated)	i	4.5%	.	.	.	.
Cc1nn(CC(C)C)c(Cl)c1C(=O)O	?	-6.1%	2.9%	-2.2%	-9.7%	-17.0%
CC(=O)N1CCN(Cc2ccc(Cl)nc2)CC1	?	-17.8%	16.7%	14.0%	14.7%	20.6%
CC1=CC(C)CC(C)OC(=O)CC(c2ccc(O)cc2)NC(=O)C(Cc2c(Br)[nH]c3ccccc23)N(C)C(=O)C(C)NC(=O)C(C)C1 (configuration not stated)	0.015µM*	?	-7.9%	0.0146µM*	0.0259µM*	15.8µM*	TGFb confirm=?;HepG2 tox-2=?;TGFb CCL64 inh=0.259µM*;TGFb COP inh=79.4%
CCOc1ccc(S(=O)(=O)N2CCC(C(=O)N3CCOCC3)CC2)cc1C	i	-8.3%	-0.4%	-10.1%	-7.6%	?
